# Reference: PubChem BioAssay (EPA / NIEHS)
# Records with an inconclusive call do not appear. Calls of active or inactive are those of the source. How the source made its calls, unless noted: active means hit-call score of the fitted dose curve at least 0.9, where 1 is the maximum; inactive means score below 0.9.
# Columns and labels:
# [1] = molecular target: Transcriptional activator Myb (Homo sapiens) (UniProt P10242); test: ATG_Myb_CIS: Attagene CIS-FACTORIAL HepG2 Assay for human Myeloblastosis (Myb) Proto-Oncogene Transcription Factor (AID 2282986); conditions: HepG2 Attagene CIS-FACTORIAL Myb reporter transcription; actives raise or lower the signal
# Outline: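 Endogenous transcription factor activity at a Myb-responsive cis element is reported in human liver HepG2 cells after 24 h chemical treatment. Reporter mRNA is detected by RT-PCR and capillary electrophoresis fluorescence, with DMSO as baseline.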
# [2] = molecular target: Nuclear respiratory factor 1 (Homo sapiens) (UniProt Q16656); test: ATG_NRF1_CIS: Attagene CIS-FACTORIAL HepG2 Assay for human Nuclear Respiratory Factor 1 (NRF1) Orphan Gene (AID 2282987); conditions: HepG2 NRF1 cis-element reporter, Attagene multiplex; actives raise or lower the signal
# Outline: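 Human hepatoma HepG2 cells carrying transfected promoter-regulated reporter units were incubated with test chemicals for 24 h. Reporter transcripts were measured by RT-PCR plus capillary electrophoresis, and endpoints derived by bidirectional fitting with DMSO as baseline.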
# [3] = molecular target: Myc proto-oncogene protein (Homo sapiens) (UniProt P01106); test: ATG_Myc_CIS: Attagene CIS-FACTORIAL HepG2 Assay for human Myelocytomatosis (Myc) Proto-Oncogene Transcription Factor (AID 2282990); conditions: HepG2, Attagene cis-reporter transcription factor activity; actives raise or lower the signal
# Outline: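 Multiplexed cis-reporter transcription in HepG2 cells after 24 h chemical treatment. Reporter mRNA measured by RT-PCR and capillary electrophoresis fluorescence; activity fitted bidirectionally against DMSO control.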
# [4] = ATG_NRF2_ARE_CIS: Attagene CIS-FACTORIAL HepG2 Assay for human Nuclear Factor Erythroid 2 Related Factor 2 (NFR2) response to Antioxidant Response Elements (ARE) (AID 2282992); conditions: HepG2 Attagene ARE/NRF2 reporter, transcription factor activity; actives raise or lower the signal
# Outline: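 Multiplexed reporter mRNA profiling in HepG2 after a 24 h chemical exposure. Curves fitted in both directions relative to DMSO negative control.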
# [5] = ATG_Oct_MLP_CIS: Attagene CIS-FACTORIAL HepG2 Assay for human Octamer-Binding Transcription Factor (Oct) (AID 2282993); conditions: HepG2 Attagene cis-factorial Oct reporter, mRNA; actives raise or lower the signal
# Outline: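 HepG2 cells transiently transfected with cis-element-driven reporter transcription units (endogenous TF activity); 24 h compound exposure. Reporter mRNA quantified by RT-PCR, 6-FAM labelling, HpaI digestion and capillary electrophoresis; bidirectional fit versus DMSO baseline.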
# [6] = molecular target: Cellular tumor antigen p53 (Homo sapiens) (UniProt P04637); test: ATG_p53_CIS: Attagene CIS-FACTORIAL HepG2 Assay for human p53 Transcription Factor (AID 2282994); conditions: HepG2 p53 cis-element reporter, Attagene mRNA; actives raise or lower the signal
# Outline: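 Multiplexed reporter mRNA assay in human HepG2 liver cells; cis-regulated units report endogenous factor activity. Values come from bidirectional curve fitting against DMSO negative control after 24 h treatment.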
# [7] = BSK_3C_TissueFactor: BioMAP Diversity Plus: 3C Assay for Tissue Factor Biomarker Activity (AID 2282997); conditions: BioMAP 3C HUVEC, tissue factor biomarker readout; actives raise or lower the signal
# Outline: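 Primary human umbilical vein endothelial cells in the 3C system were exposed to test chemical for 24 h, then Tissue Factor measured by ELISA. Activity was fitted bidirectionally against DMSO as negative control and baseline.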
# [8] = BSK_3C_uPAR: BioMAP Diversity Plus: 3C Assay for Urokinase-type plasminogen activator receptor (uPAR) Biomarker Activity (AID 2282998); conditions: BioMAP 3C HUVEC, uPAR biomarker ELISA; actives raise or lower the signal
# Outline: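 Primary human umbilical vein endothelial cells, 3C system; surface uPAR measured by ELISA 24 h after dosing. Cytotoxicity via SRB total protein in parallel cultures; bidirectional fit against DMSO.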
# [9] = BSK_3C_VCAM1: BioMAP Diversity Plus: 3C Assay for Vascular cell adhesion molecule 1 (VCAM1) Biomarker Activity (AID 2282999); conditions: BioMAP 3C HUVEC, VCAM1 ELISA, cytokine-stimulated; actives raise or lower the signal
# Outline: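 Human umbilical vein endothelial cells were dosed with compound for 24 h, after which cell-surface VCAM-1 was quantified by ELISA. Bidirectional curve fitting used DMSO as negative control and activity baseline.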
# [10] = BSK_4H_Eotaxin3: BioMAP Diversity Plus: 4H Assay for Eotaxin 3 Biomarker Activity (AID 2283000); conditions: primary human endothelial cells (HUVEC); actives raise or lower the signal;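 on outcome: CCL26 protein level quantified by ELISA in parallel with SRB cytotoxicity check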
# Outline: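 HUVEC, 24 h post-dose, ELISA for Eotaxin-3/CCL26. Gain or loss of signal fitted bidirectionally vs DMSO baseline.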
# [11] = read-out: Intercellular Adhesion Molecule 1 (ICAM1), ICAM1 (gene 3383); test: BSK_3C_ICAM1: BioMAP Diversity Plus: 3C Assay for Intercellular Adhesion Molecule 1 (ICAM1) Biomarker Activity (AID 2283003); conditions: primary human endothelial cells (HUVEC); actives raise or lower the signal
# Outline: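 Primary human umbilical vein endothelial cells in the BioMAP 3C system were exposed to chemicals for 24 h, then ICAM-1 was quantified by ELISA. Activity was fitted bidirectionally against the DMSO negative control baseline.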
# [12] = molecular target: human Retinoic Acid Receptor beta (RARb), RARB (gene 5915) (UniProt P10826); test: ATG_RARb_TRANS: Attagene TRANS-FACTORIAL HepG2 Assay for human Retinoic Acid Receptor beta (AID 2283004; active means hit-call score of the fitted dose curve at least 0.9, where 1 is the maximum)
# Outline: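 HepG2 cells transiently transfected with multiplexed GAL4-UAS reporter units expressing chimeric NR–Gal4 fusions; 24 h compound exposure. Reporter mRNA quantified by RT-PCR, 6-FAM labelling, HpaI digestion and capillary electrophoresis; gain-of-signal fitted against DMSO baseline.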
# [13] = molecular target: Peroxisome proliferator-activated receptor gamma (Homo sapiens) (UniProt P37231); test: ATG_PPARg_TRANS: Attagene TRANS-FACTORIAL HepG2 Assay for human Peroxisome Proliferator-activated Receptor-gamma (PPARg) (AID 2283007; active means hit-call score of the fitted dose curve at least 0.9, where 1 is the maximum)
# Outline: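 Human hepatoma HepG2, transient MRTU transfection, 24 h treatment. mRNA reporter signal by RT-PCR plus capillary electrophoresis, fluorescence detection; fitted for increase over DMSO negative control.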
# [14] = molecular target: Nuclear receptor subfamily 1 group I member 2 (Homo sapiens) (UniProt O75469); test: ATG_PXR_TRANS: Attagene TRANS-FACTORIAL HepG2 Assay for human Pregnane X Receptor (PXR) (AID 2283008; active means hit-call score of the fitted dose curve at least 0.9, where 1 is the maximum)
# Outline: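 Measures mRNA induction of a GAL4-UAS-driven reporter in human HepG2 cells transiently expressing PXR fused to Gal4, following 24 h treatment. DMSO served as negative control and baseline.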
# [15] = molecular target: human Peroxisome Proliferator-activated Receptor alpha (PPARa), PPARA (gene 5465) (UniProt Q07869); test: ATG_PPARa_TRANS: Attagene TRANS-FACTORIAL HepG2 Assay for human Peroxisome Proliferator-activated Receptor alpha (PPARa) (AID 2283001; active means hit-call score of the fitted dose curve at least 0.9, where 1 is the maximum)
# Outline: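 HepG2 cells transiently transfected with multiplexed GAL4-UAS reporter units and chimeric NR-Gal4 constructs were dosed for 24 h. Reporter mRNA was measured by RT-PCR with fluorescent labelling and capillary electrophoresis; gain of signal fitted against DMSO.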
# [16] = molecular target: Retinoic acid receptor alpha (Homo sapiens) (UniProt P10276); test: ATG_RARa_TRANS: Attagene TRANS-FACTORIAL HepG2 Assay for human Retinoic Acid Receptor alpha (RARa) (AID 2283005; active means hit-call score of the fitted dose curve at least 0.9, where 1 is the maximum)
# Outline: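 HepG2 cells transiently transfected with multiple reporter units expressing chimeric RARα-GAL4 fusion, with GAL4-UAS-driven reporters. After 24 h compound exposure, reporter mRNA induction quantified by RT-PCR and capillary electrophoresis with fluorescent labeling; gain-of-signal fitted relative to DMSO control.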
# [17] = BSK_3C_Proliferation: Cell Proliferation Assessment in the BioMAP Diversity Plus: 3C Assay (AID 2283006); conditions: primary human endothelial cells (HUVEC);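 further: potency may reflect either rise or fall in cell number versus DMSO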
# Outline: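 Human umbilical vein endothelial cells were grown sub-confluent and exposed to chemical for 48 h, then fixed with 10% TCA and stained with 0.1% sulforhodamine B; absorbance at 560 nm gave relative cell number, fitted bidirectionally against DMSO baseline.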
# [18] = molecular target: human Retinoic Acid Receptor gamma (RARg), RARG (gene 5916) (UniProt P13631); test: ATG_RARg_TRANS: Attagene TRANS-FACTORIAL HepG2 Assay for human Retinoic Acid Receptor gamma (RARg) (AID 2283009; active means hit-call score of the fitted dose curve at least 0.9, where 1 is the maximum)
# Outline: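 HepG2 cells transiently transfected with multiplexed reporter units expressing chimeric RARg-GAL4 and GAL4-UAS-driven reporters; 24 h compound exposure. Reporter mRNA quantified by RT-PCR with fluorescent labelling and capillary electrophoresis; gain-of-signal fitted relative to DMSO baseline.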
# [19] = molecular target: human Peroxisome Proliferator-activated Receptor delta (PPARd), PPARD (gene 5467) (UniProt Q03181); test: ATG_PPARd_TRANS: Attagene TRANS-FACTORIAL HepG2 Assay for human Peroxisome Proliferator-activated Receptor delta (PPARd) (AID 2283002; active means hit-call score of the fitted dose curve at least 0.9, where 1 is the maximum)
# Outline: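 Multiplexed trans-activation format: HepG2 liver cells expressing exogenous NR-Gal4 chimeras and GAL4-UAS reporters were exposed for 24 h. Reporter mRNA was detected by RT-PCR with capillary electrophoresis fluorescence; activity fitted as gain of signal relative to DMSO.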
# Sequence of Transcriptional activator Myb (Homo sapiens) (P10242 whole entry, looked up): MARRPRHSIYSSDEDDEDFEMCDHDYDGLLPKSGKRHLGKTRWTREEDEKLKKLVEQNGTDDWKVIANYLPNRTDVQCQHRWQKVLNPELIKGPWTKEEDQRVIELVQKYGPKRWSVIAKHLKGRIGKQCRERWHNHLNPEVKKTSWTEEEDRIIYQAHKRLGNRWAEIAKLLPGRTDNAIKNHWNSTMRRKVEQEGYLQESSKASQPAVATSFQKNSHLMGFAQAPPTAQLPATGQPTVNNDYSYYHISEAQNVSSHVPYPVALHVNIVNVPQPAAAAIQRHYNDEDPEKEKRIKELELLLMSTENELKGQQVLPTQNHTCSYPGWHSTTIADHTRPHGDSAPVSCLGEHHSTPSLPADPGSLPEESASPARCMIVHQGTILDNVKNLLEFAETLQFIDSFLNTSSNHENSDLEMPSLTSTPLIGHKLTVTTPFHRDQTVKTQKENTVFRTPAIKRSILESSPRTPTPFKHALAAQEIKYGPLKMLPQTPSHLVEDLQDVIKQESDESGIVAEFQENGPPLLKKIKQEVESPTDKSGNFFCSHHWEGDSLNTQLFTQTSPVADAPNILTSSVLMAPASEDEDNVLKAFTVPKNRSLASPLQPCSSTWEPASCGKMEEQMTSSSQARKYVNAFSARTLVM
# Sequence of Cellular tumor antigen p53 (Homo sapiens) (P04637 whole entry, looked up): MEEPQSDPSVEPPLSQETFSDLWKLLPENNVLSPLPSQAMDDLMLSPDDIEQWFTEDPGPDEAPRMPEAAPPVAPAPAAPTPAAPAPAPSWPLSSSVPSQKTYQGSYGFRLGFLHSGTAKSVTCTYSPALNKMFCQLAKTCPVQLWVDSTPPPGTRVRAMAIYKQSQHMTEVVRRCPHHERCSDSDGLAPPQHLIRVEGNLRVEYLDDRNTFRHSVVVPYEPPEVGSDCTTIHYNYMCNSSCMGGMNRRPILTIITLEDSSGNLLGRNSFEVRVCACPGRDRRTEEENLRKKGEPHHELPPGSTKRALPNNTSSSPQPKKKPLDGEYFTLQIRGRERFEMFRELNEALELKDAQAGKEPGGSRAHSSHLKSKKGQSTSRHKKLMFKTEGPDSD
# Sequence of human Retinoic Acid Receptor beta (RARb), RARB (gene 5915) (P10826 whole entry, looked up, the tested form may be a part): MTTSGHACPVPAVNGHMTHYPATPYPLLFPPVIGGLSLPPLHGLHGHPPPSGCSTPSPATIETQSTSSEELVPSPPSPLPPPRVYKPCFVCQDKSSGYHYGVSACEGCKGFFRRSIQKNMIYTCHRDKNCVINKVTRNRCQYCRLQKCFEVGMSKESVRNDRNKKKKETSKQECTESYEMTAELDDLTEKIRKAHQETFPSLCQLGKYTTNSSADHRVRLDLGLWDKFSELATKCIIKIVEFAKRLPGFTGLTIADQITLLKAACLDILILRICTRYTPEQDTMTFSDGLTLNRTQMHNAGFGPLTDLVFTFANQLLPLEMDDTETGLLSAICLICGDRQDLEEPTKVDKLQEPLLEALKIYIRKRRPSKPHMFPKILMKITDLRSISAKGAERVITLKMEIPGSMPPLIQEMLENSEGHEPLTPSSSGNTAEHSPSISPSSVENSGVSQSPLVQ
# Sequence of Nuclear receptor subfamily 1 group I member 2 (Homo sapiens) (O75469 whole entry, looked up, the tested form may be a part): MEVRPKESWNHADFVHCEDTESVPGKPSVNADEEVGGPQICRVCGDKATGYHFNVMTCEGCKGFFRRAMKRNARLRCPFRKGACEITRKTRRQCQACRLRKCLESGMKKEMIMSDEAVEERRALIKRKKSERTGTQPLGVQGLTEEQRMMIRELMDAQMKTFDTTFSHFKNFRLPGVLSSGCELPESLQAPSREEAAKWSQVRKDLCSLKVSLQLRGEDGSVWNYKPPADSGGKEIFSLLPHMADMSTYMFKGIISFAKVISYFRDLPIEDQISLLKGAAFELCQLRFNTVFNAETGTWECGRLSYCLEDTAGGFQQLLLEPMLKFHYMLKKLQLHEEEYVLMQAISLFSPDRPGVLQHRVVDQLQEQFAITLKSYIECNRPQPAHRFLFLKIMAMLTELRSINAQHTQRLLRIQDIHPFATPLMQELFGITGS
# Sequence of human Retinoic Acid Receptor gamma (RARg), RARG (gene 5916) (P13631 whole entry, looked up, the tested form may be a part): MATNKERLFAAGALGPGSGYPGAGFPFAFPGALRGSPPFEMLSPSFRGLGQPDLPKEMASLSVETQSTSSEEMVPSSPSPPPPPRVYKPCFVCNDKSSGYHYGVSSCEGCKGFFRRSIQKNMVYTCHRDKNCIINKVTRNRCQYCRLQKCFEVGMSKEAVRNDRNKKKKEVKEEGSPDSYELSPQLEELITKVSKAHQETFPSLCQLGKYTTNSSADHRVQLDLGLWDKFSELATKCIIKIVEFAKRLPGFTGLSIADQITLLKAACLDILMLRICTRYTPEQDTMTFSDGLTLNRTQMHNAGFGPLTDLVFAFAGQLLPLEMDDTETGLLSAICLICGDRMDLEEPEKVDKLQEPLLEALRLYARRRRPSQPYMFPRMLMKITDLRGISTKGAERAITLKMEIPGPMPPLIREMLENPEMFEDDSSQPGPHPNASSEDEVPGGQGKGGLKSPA
# Sequence of Retinoic acid receptor alpha (Homo sapiens) (P10276 whole entry, looked up, the tested form may be a part): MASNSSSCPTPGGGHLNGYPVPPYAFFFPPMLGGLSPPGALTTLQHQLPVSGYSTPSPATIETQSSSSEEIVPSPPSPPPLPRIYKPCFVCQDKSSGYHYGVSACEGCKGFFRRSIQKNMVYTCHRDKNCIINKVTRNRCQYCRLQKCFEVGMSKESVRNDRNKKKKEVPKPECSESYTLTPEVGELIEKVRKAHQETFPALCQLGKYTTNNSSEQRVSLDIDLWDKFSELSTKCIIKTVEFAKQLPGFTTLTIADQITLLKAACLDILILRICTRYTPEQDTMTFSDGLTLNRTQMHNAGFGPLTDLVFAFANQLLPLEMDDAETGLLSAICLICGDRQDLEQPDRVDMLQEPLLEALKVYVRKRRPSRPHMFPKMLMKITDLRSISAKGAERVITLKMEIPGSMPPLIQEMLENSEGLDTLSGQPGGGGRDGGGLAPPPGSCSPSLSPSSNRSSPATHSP
# Sequence of human Peroxisome Proliferator-activated Receptor alpha (PPARa), PPARA (gene 5465) (Q07869 whole entry, looked up, the tested form may be a part): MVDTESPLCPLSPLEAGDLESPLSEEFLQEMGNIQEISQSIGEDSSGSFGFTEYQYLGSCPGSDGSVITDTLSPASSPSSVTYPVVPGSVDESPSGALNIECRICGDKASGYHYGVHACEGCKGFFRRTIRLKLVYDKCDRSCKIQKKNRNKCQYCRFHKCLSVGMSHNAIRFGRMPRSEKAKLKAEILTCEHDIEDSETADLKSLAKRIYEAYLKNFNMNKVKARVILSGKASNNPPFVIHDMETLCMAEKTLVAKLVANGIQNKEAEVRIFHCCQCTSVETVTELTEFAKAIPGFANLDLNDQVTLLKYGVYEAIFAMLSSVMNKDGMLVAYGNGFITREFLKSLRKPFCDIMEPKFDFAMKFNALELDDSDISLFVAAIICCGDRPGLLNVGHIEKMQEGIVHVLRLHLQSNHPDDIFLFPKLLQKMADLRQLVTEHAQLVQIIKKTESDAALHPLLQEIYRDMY
# Sequence of Myc proto-oncogene protein (Homo sapiens) (P01106 whole entry, looked up): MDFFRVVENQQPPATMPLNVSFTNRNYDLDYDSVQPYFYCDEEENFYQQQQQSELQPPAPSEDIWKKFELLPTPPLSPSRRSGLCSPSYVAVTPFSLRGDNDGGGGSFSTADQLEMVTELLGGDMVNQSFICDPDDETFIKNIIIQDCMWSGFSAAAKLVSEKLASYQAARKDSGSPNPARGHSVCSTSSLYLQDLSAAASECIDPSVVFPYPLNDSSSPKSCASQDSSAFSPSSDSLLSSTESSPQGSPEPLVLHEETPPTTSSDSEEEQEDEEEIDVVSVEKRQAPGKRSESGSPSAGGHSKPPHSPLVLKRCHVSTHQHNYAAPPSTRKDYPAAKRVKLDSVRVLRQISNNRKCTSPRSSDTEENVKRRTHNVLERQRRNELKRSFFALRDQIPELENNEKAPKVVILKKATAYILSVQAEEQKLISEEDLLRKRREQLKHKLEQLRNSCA
# Sequence of Peroxisome proliferator-activated receptor gamma (Homo sapiens) (P37231 whole entry, looked up): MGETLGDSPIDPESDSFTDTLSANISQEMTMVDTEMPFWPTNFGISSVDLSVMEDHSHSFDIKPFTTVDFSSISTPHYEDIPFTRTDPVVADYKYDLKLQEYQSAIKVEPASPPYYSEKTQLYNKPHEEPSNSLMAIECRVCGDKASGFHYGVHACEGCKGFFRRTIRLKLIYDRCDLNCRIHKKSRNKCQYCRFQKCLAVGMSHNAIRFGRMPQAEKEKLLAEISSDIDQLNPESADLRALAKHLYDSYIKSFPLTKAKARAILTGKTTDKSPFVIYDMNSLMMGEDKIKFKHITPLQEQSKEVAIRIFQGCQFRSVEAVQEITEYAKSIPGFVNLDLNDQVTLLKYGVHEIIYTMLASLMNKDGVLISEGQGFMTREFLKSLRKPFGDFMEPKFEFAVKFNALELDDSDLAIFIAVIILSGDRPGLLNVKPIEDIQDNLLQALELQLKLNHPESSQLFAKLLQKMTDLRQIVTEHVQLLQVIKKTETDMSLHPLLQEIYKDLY
# Sequence of Nuclear respiratory factor 1 (Homo sapiens) (Q16656 whole entry, looked up): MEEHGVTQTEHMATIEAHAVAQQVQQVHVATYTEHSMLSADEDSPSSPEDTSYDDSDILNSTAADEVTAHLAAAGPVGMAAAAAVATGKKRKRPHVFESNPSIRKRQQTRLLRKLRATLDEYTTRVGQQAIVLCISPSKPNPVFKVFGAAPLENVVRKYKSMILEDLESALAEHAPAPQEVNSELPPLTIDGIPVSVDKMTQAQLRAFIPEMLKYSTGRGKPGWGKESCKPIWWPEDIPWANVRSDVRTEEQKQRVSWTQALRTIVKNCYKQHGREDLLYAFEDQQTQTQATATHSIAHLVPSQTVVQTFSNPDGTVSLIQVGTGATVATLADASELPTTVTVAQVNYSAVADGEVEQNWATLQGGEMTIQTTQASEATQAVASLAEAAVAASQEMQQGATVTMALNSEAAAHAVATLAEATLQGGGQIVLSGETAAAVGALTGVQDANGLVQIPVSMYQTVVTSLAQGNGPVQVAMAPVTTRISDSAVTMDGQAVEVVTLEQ
smiles,measurement,setting,value
CCOc1cc(Oc2ccc(C(F)(F)F)cc2Cl)ccc1[N+](=O)[O-],outcome,[1],inactive
same,outcome,[2],inactive
same,AC50,[3],30.3 µM (active)
same,AC50,[4],13700 nM (active)
same,AC50,[5],13700 nM (active)
same,outcome,[6],inactive
same,outcome,[7],inactive
same,outcome,[8],inactive
same,outcome,[9],inactive
same,outcome,[10],inactive
same,outcome,[11],inactive
same,outcome,[12],inactive
same,AC50,[13],13.5 µM (active)
same,outcome,[14],inactive
CC(C)(C)c1ccc(CSc2cnn(C(C)(C)C)c(=O)c2Cl)cc1,outcome,[1],inactive
same,AC50,[2],19.1 µM (active)
same,outcome,[3],inactive
same,AC50,[4],91.2 nM (active)
same,AC50,[5],24 nM (active)
same,outcome,[6],inactive
same,outcome,[7],inactive
same,AC50,[8],8.48 µM (active)
same,outcome,[9],inactive
same,AC50,[10],0.782 µM (active)
same,outcome,[15],inactive
same,outcome,[11],inactive
same,outcome,[12],inactive
same,outcome,[16],inactive
same,AC50,[17],9.12 µM (active)
same,AC50,[13],10.5 µM (active)
same,outcome,[14],inactive
same,outcome,[18],inactive
COC(=O)N(OC)c1ccccc1COc1ccn(-c2ccc(Cl)cc2)n1,outcome,[1],inactive
same,outcome,[2],inactive
same,outcome,[3],inactive
same,AC50,[4],635 nM (active)
same,AC50,[5],702 nM (active)
same,outcome,[6],inactive
same,outcome,[7],inactive
same,AC50,[8],20 µM (active)
same,outcome,[9],inactive
same,AC50,[10],18.3 µM (active)
same,outcome,[15],inactive
same,outcome,[19],inactive
same,outcome,[11],inactive
same,outcome,[12],inactive
same,outcome,[16],inactive
same,AC50,[13],0.592 µM (active)
same,outcome,[14],inactive
same,outcome,[18],inactive
CCc1nn(C)c(C(=O)NCc2ccc(C(C)(C)C)cc2)c1Cl,outcome,[1],inactive
same,outcome,[2],inactive
same,outcome,[3],inactive
same,AC50,[4],214 nM (active)
same,AC50,[5],397 nM (active)
same,AC50,[6],1.9 µM (active)
same,AC50,[7],20 µM (active)
same,AC50,[8],26.7 µM (active)
same,AC50,[9],31.8 µM (active)
same,AC50,[10],27.1 µM (active)
same,outcome,[15],inactive
same,outcome,[11],inactive
same,outcome,[12],inactive
same,outcome,[16],inactive
same,outcome,[13],inactive
same,outcome,[14],inactive
same,outcome,[18],inactive
